This note sets out measurements from PubChem BioAssay.

As a reminder, the viability is a read-out of living cells in per cent, often relative to untreated cells. The term inhibition denotes the relative decrease from the control value, in per cent.

A short description of test [1]: reducers of endogenous Her2 protein level, primary screen, SKBR3 breast tumor cells, AlphaScreen, ATP viability (AID 461;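 active = Her2 level under about 52% in both replicate screens, with viability over 70% of control, limit read from the data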;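 as to Her2 level: lower value means less Her2 protein in the cells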;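 as to viability: percent of carrier control wells set as 100% viability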). Particulars: 18-24 h, measured here: SKBR3 viability, ATP luminescence, at 10 µM.
In test [2] the target is Receptor tyrosine-protein kinase erbB-2 (Homo sapiens) (UniProt P04626). The test is described as above. Particulars: 18-24 h, at 10 µM, stronger effect = lower value.
Sequence of Receptor tyrosine-protein kinase erbB-2 (Homo sapiens) (P04626 whole entry, looked up): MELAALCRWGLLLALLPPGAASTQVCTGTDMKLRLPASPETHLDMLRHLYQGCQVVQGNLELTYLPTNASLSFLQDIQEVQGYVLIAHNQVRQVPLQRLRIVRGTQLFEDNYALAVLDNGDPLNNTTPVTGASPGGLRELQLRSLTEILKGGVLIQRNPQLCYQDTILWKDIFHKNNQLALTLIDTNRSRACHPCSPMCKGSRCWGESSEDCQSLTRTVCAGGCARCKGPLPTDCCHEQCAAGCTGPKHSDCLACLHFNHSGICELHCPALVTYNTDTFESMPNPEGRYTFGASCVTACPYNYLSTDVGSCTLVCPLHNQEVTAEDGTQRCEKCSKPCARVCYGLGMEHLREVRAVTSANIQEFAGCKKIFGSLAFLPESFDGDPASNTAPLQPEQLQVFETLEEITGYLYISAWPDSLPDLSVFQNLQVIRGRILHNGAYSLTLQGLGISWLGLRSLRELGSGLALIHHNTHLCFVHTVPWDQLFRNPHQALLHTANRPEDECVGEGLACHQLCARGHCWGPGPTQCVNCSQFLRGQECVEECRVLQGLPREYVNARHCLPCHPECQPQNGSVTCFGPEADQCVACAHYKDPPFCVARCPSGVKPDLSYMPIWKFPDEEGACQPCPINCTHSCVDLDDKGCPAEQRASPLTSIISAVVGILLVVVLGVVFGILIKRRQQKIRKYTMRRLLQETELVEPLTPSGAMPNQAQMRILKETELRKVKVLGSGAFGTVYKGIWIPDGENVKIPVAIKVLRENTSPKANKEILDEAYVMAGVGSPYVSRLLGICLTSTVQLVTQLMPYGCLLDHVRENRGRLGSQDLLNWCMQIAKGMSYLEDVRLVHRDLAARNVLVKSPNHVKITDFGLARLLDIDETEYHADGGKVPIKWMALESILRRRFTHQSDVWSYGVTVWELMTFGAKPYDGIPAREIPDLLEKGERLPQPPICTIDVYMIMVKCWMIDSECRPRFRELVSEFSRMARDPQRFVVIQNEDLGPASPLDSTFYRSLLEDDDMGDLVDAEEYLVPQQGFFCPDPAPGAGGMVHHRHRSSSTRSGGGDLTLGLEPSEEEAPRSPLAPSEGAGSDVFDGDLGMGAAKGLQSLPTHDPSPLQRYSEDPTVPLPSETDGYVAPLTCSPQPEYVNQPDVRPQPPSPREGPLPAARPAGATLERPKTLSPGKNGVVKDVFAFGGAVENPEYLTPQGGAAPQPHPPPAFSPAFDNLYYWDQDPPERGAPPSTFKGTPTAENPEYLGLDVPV
Test [3] is described as follows: SK-BR-3 cell growth inhibitors, pilot screen, 24 h, human (AID 572;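 active = viability at or below 10% of carrier control in both of two separate runs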;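 also: compound exposure lasted between 18 and 24 h rather than exactly 24 h; 100% = carrier-treated control wells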). Particulars: SK-BR-3 viability, CellTiter-Glo luminescence, at 10 µM, stronger effect = lower value. (In general: ATP-based viability assays read luminescence as a measure of living cells.)
Test [4] in a line: HUVEC growth inhibition – cell-based, human, primary screen (AID 575).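 Also: 100% = median of untreated cell wells with 0.1% DMSO on each plate.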 Particulars: HUVEC proliferation, CellTiter-Glo luminescence, 72 h; at 10 µM; stronger effect = lower value.
A short description of test [5]: growth inhibitors of H69AR lung tumor, primary screen, human, duplicate replicates (AID 580;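 active = viability at or under a set limit in both replicates, limit being median viability minus 3 SD, cut at about 48% in these data, passing the limit was not always enough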;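 also: 100% = mean luminescence of untreated wells and 0% = no signal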). To be noted: H69AR lung tumor cells viability, ATP luminescence, 72 h; at 10 µM; stronger effect = lower value.
A short description of test [6]: reversal of MRP1-mediated doxorubicin resistance, pilot screen, H69AR cells, doxorubicin co-treatment (AID 601;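 active = viability loss from added drug above about 55%, and viability with drug at most 40%, in both replicates, limit read from the data, passing the limit was not always enough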). Particulars: CellTiter-Glo, 72 h, at 10 µM; for differential viability (reversal): stronger effect = higher value.
The nature of test [7]: 384-well plate pilot, post-Golgi transport modulator project, inhibition of yeast transport mutant growth (AID 636; in the data active = inhibition above about 31%). To be noted: absorbance 615 nm, about 18 h, stronger effect = higher value.
A short description of test [8]: growth suppression of yeast trafficking mutant, preliminary HTS, modulators of trafficking downstream of Golgi apparatus project, 1536-format plate, OD 615 nm (AID 637; in the data active = inhibition above about 30%). Particulars: yeast transport mutant growth, absorbance 615 nm, 18 h; stronger effect = higher value.
Test [9] in a line: OD615 S. cerevisiae growth inhibition, permissive medium, pilot counter-assay, permissive growth control for S. cerevisiae lifespan shortening project (AID 705;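 active = growth inhibition above 25% in both replicates, a cutoff set 3 SD above the mean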). To be noted: OD615, 24 h, at 10 µM, stronger effect = higher value.
Test [10] is described as follows: Restrictive medium S. cerevisiae growth inhibition, OD615, pilot screen of yeast lifespan reduction project, restrictive growth control (AID 706;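 active = growth inhibition above a set limit, 3 SD over mean compound inhibition, in both replicates, cut at about 43% in these data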;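 also: modified DeaD lifespan yeast strain shifted to restrictive glucose medium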). To be noted: OD615, 48 h, at 10 µM, stronger effect = higher value.
The nature of test [11]: viability gain of MRP-1-high H69AR cells under doxorubicin, pilot screen, MRP-1 activator project, CellTiter-Glo, duplicate (AID 807;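 active = viability increase at or above a cutoff of the median across tested compounds plus 3 SD, cut at about 8.5% in these data, passing the limit was not always enough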;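 also: compound pretreatment 18-22 h then 72 h combined with doxorubicin; 0% = doxorubicin alone and 100% = vehicle without doxorubicin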). Particulars: H69AR viability with doxorubicin, CellTiter-Glo luminescence; at 10 µM; stronger effect = higher value.
The nature of test [12]: growth suppression of beta-catenin knockout HCT116, pilot screen, human colon tumor cells (AID 823;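 active = cell viability at or below a set limit in both duplicate runs, the limit being the all-compound median minus 4 SD, cut at about 23% in these data, passing the limit was not always enough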;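 also: 0% = wells killed by 20 µM Hyamine and 100% = untreated DMSO cell wells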). To be noted: CellTiter-Glo, 60 h, at 10 µM, stronger effect = lower value.
Test [13] in a line: growth suppression of PTEN-deleted HCT116, pilot screen, cell-based, HCT116 clonal line, CellTiter-Glo (AID 824;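 active = viability at or below 27.92% in each of two runs, the all-compound median minus 4 SD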;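 also: 0% = 20 µM Hyamine control and 100% = vehicle cell control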). To be noted: 60 h, at 10 µM, stronger effect = lower value.
Test [14] in a line: inhibitors of the yeast RAM network, pilot screen, dse1pr::URA3 reporter, 5-FOA selection (AID 869;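 active = inhibition over a set limit, the all-compound mean plus 3 SD, in both replicate runs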;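 also: 0% = DMSO wells with no growth and 100% = 10 µM 1-NA-PP1 with full growth; RAM network block rescues cells from 5-FOA so hits raise OD615 growth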). Particulars: S. cerevisiae dse1pr::URA3 5-FOA growth, OD615, 2 d; at 10 µM; stronger effect = higher value; strain carries analog-sensitive mutant Cbk1 kinase.
The nature of test [15]: RAM signaling pathway blockade in yeast – S. cerevisiae, Pdr1DBD-CYC8 efflux-inhibited sensitized strain, primary screen (AID 1298;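 active = RAM network inhibition above 8.4% in each of two replicates, 3 SD over the compound average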;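 also: 0% = DMSO untreated cells without growth and 100% = 10 µM 1-NA-PP1 full growth; higher means more yeast growth rescued from 5-FOA killing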). Particulars: S. cerevisiae cbk1-as DSE1-URA3 strain, 5-FOA growth OD615, 2 d; at 50 µM; stronger effect = higher value.
Where [16] appears, read: H69AR cells + 2 uM doxorubicin, measured here: viability with 2 uM doxorubicin, stronger effect = lower value.
The mark [17] stands for this setting: H69AR cells, compound alone cytotoxicity.

Records with an inconclusive call do not appear. Calls of active or inactive are those of the source.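 The calls were made as follows, unless noted: active = viability at or below 30% in both replicate assays; inconclusive = viability at or below 30% in just one of the two assays; inactive = the rest.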

For the compound `CCc1nc2sc(C)c(C)c2c(=O)n1CCO`, the viability was 106% in test [1]; 106% (inactive) in test [3]; 104% (inactive) in test [4]; 94.7% (inactive) in [5]; 90.6% in [6] (setting [16]); 94.7% in test [6] (setting [17]). For the same compound, the results for the viability in [12] and in test [13] were 104% (inactive) and 102% (inactive), respectively. Further, the Her2 level in [2] is 85% (inactive). Moreover, the differential viability (reversal) in [6] (H69AR cells + 2 uM doxorubicin) is 4.12% (inactive). Moreover, the inhibition in test [7] was -6.23% (inactive); in test [8] it was -3.67% (inactive); in test [14], 0.35% (inactive). For the same compound, the growth inhibition in test [9] was -1.03% (inactive); in test [10], 0.805% (inactive). The viability increase in [11] was -1.82% (inactive). The RAM network inhibition in test [15] was 2.87% (inactive).
`CC1CCN(C(=O)CSc2nnc(Cc3cc(=O)[nH]c(=O)[nH]3)n2-c2ccc(Cl)cc2)CC1`: the viability in [1] is 92.5%; in [3], 92.5% (inactive); in test [4], 101% (inactive); in test [5], 101% (inactive); in test [6] (setting [16]) it was 98.2%; in [6] (setting [17]), 101%. In addition, the viability in [12] was 105% (inactive); in test [13], 100% (inactive). For the same compound, the Her2 level in test [2] is 117% (inactive). Besides, in [6] (H69AR cells + 2 uM doxorubicin), the differential viability (reversal) was 2.73% (inactive). Moreover, the inhibition in test [7] was -1.54% (inactive); in test [8], -4.17% (inactive); in test [14], -0.375% (inactive). The figures for the growth inhibition in [9] and in [10] were -17.1% (inactive) and -15.4% (inactive), respectively. The viability increase in [11] was -0.15% (inactive). For the same compound, in [15], the RAM network inhibition was 4.41% (inactive).
For `COc1ccc(C)cc1S(=O)(=O)N1CCN(S(=O)(=O)c2cc(C)ccc2OC)CC1`, the viability in [1] is 110%; in test [3], 110% (inactive); in test [4] it was 96.5% (inactive); in test [5], 95% (inactive); in test [6] (setting [16]), 95.2%; in [6] (setting [17]), 95%. The viability in [12] was 93.8% (inactive); in test [13] it was 90.9% (inactive). For the same compound, the Her2 level in test [2] was 114% (inactive). For the same compound, the differential viability (reversal) in test [6] (H69AR cells + 2 uM doxorubicin) was -0.24% (inactive). Also, the inhibition was -5.47% (inactive) in test [7], -9.03% (inactive) in test [8] and 2.31% (inactive) in [14]. For the same compound, the growth inhibition is -15.6% (inactive) in test [9] and -26.2% (inactive) in test [10]. In addition, the viability increase in test [11] was -0.01% (inactive). Also, the RAM network inhibition in [15] is 3% (inactive).
Take `CC(Sc1nc(-c2ccccc2)cc(C(F)(F)F)n1)C(=O)N1CCCC1` (stereo not given): the viability in test [1] was 84.5%; in [3], 84.5% (inactive); in test [4], 89.7% (inactive); in test [5], 88.8% (inactive); in test [6] (setting [16]) it was 97.3%; in test [6] (setting [17]), 88.8%. Moreover, the viability was 89.2% (inactive) in test [12] and 84% (inactive) in test [13]. Moreover, the Her2 level in test [2] is 94.5% (inactive). Besides, the differential viability (reversal) in test [6] (H69AR cells + 2 uM doxorubicin) is -8.49% (inactive). Moreover, the figures for the inhibition in test [7], in test [8] and in [14] were -4.13% (inactive), -3.61% (inactive) and 0.895% (inactive), respectively. The figures for the growth inhibition in test [9] and in test [10] were -2% (inactive) and -21.7% (inactive), respectively. In addition, the viability increase in [11] was -2.25% (inactive). Besides, the RAM network inhibition in [15] is 1% (inactive).
For the compound `COc1ccc(C2C(C(=O)N3CCC(C)CC3)c3ccccc3C(=O)N2C)cc1` (stereo not given), the viability in [1] is 109%; in test [3] it was 109% (inactive); in test [4], 108% (inactive); in test [5], 94.9% (inactive); in [6] (setting [16]), 96.1%; in test [6] (setting [17]), 94.9%. The viability in test [12] was 83.3% (inactive); in test [13] it was 82.9% (inactive). The Her2 level in test [2] was 112% (inactive). Further, the differential viability (reversal) in [6] (H69AR cells + 2 uM doxorubicin) is -1.18% (inactive). For the same compound, the inhibition was 1.23% (inactive) in [7], 9.84% (inactive) in test [8] and 2.41% (inactive) in test [14]. For the same compound, the growth inhibition is -17% (inactive) in [9] and -12% (inactive) in test [10]. Further, the viability increase in test [11] was -2.5% (inactive). Also, the RAM network inhibition in [15] is 7.41% (inactive).
